# From PubChem BioAssay
# The source made the active and inactive calls.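 How the source made its calls, unless noted: active means fluorescence slope higher than the sample average by over 3 SD (cut at about -0.22 in these data, passing the limit was not always enough); inactive means the rest.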
# System: not listed separately
# Test: endothelial E-selectin expression blockers – imaging, HUVEC, immunofluorescence, MLSMR starter and 10KST1 sets, primary screen (AID 487;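 active means visually confirmed hit in the image check and inhibition above 20%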;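 on inhibition: signal is fraction of cell area covered by stained E-selectin grains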;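 on nuclei count: 100% = median nuclei count of all wells on the same plate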)
# Conditions: HUVEC TNFalpha-induced E-selectin immunofluorescence imaging, at 2 µM; inhibition: stronger effect = higher value; nuclei count: measured here: cell number, toxicity
Structure (SMILES),nuclei count [%],inhibition
Cc1[nH]c(C(=O)N2CCCCC2)c(C)c1C(=O)NC1CCCCC1,123,-49.8% (inactive)
COc1ccc(OC)c(CNC(=O)COc2cc(=O)n(C)c3ccccc23)c1,100,18% (inactive)
CCc1nnc(NC(=O)C2CC(=O)N(Cc3ccco3)C2)s1 (configuration not stated),106,-0.2% (inactive)
Oc1cccc(C=NCc2ccccc2)c1O,130,-100% (inactive)
COc1ccc(-c2noc(CCCC(=O)O)n2)cc1,107,-54.3% (inactive)
CC(C)c1nnc(NC(=O)c2cnccn2)s1,105,-38.5% (inactive)
Cc1cc(=O)n2nc(N3CCCC(C(=O)N4CCN(C)CC4)C3)sc2n1 (configuration not stated),126,-186% (inactive)
O=S(=O)(Cc1ccccc1)N1CCCCCC1,103,-42.3% (inactive)
Cc1[nH]nc2c1C1(C(=O)N(Cc3ccc(Cl)cc3)c3ccccc31)C(C#N)=C(N)O2 (configuration not stated),114,-24.6% (inactive)
C=CCn1c(COc2ccccc2)nnc1SCC(=O)C(C)(C)C,98.4,7.8% (inactive)
Nn1c(SCC(=O)Nc2ccc(F)cc2)nnc1-c1cccnc1,108,-112% (inactive)
Cc1ccc(S(=O)(=O)N2CCOCC2)cc1C(=O)Nc1nc(-c2cccnc2)cs1,100,-22.3% (inactive)
C=CCN(C(=O)CNS(=O)(=O)c1ccccc1)C(C(=O)NCCOC)c1ccncc1 (configuration not stated),80.2,7.6% (inactive)
O=C(CCn1c(=S)[nH]c2cc3c(cc2c1=O)OCO3)N1CCN(C2CCCCC2)CC1,85.3,28.2% (inactive)
CC(C)OC(=O)CN1C(=O)C(C)(C)Oc2ccc(C(=O)NC3CC3)cc21,102,-11.5% (inactive)
C/C(N)=C(/C#N)C(=O)COC(=O)c1cc(C)n(-c2ccc(F)cc2)c1C,146,-93.8% (inactive)
O=C(Nc1cccc(F)c1)C1C2C=CC3(CN(CCCN4CCOCC4)C(=O)C13)O2 (configuration not stated),116,-75.2% (inactive)
CCOc1ccc2nc(SCC(=O)N3CCCCCC3)c(C#N)cc2c1,150,-95.4% (inactive)
CCOC(=O)N(C)c1ccc(C(O)(C(F)(F)F)C(F)(F)F)cc1,109,-58.6% (inactive)
CCOC(=O)c1sc(NC(=O)CSc2nnc3c4ccccc4n(CC)c3n2)nc1C,110,-6.3% (inactive)

Structure (SMILES),nuclei count [%],inhibition
COc1cc(CN(C)CC(=O)c2[nH]c(C)c(C(C)=O)c2C)ccc1OC(F)F,129,-86.8% (inactive)
CCCCn1c(SCC(=O)N2CC(=O)Nc3ccccc32)nnc1-c1ccoc1C,174,-146% (inactive)
CCOC(=O)c1ccc(N=c2sc(C(=O)OC)cc(=O)n2Cc2ccco2)cc1,112,0.2% (inactive)
CCOC(=O)CN(C(=O)CSc1nnc(-c2ccncc2)n1CCCN(C)C)c1ccccc1,92.8,-14.2% (inactive)
CCOC(=O)N1CCN(c2c(NCCN(C)Cc3ccccc3)c(=O)c2=O)CC1,124,-62.3% (inactive)
Clc1cccc(N2CCN(Cc3nc(-c4ccccc4)no3)CC2)c1,122,-43.3% (inactive)
COc1ccccc1CN1CC(C(=O)NCc2cccnc2)CC1=O (configuration not stated),113,-0.1% (inactive)
COc1cccc(C2C(C(N)=O)=C(C)Nc3nc(-c4ccccc4Cl)nn32)c1 (configuration not stated),110,-48.3% (inactive)
CCOc1cccc(C(=O)N(Cc2ccco2)C2CCS(=O)(=O)C2)c1 (configuration not stated),110,-9.8% (inactive)
CCOC(=O)N1CCC(NC(=O)c2cc(C(=O)NC3CCCC3)ccc2CO)CC1,106,-14.1% (inactive)
COc1ccc(Br)cc1CNC(=O)C1CCCN(S(C)(=O)=O)C1 (configuration not stated),113,-129% (inactive)
Cc1nc2c(C(=O)O)cnn2c(C)c1Cc1ccccc1F,105,-44.9% (inactive)
O=c1[nH]c(N2CCCCC2)nc2c1CCCC2,102,9.4% (inactive)
CC(C)(C)NC(=O)C(c1ccco1)N(C(=O)Cn1nnc(-c2ccc(F)cc2)n1)c1ccccc1F (configuration not stated),127,-96.2% (inactive)
O=C(Nc1ccccc1N1CCOCC1)c1ccc2ccccc2n1,94.6,17.1% (inactive)
Nc1nc2n(n1)C(c1cccc(Br)c1)CC(c1ccccc1)N2 (configuration not stated),111,-39.6% (inactive)
CCN(C(=O)c1cc(Cl)ccc1OC)c1ccccc1,118,-7.9% (inactive)
CC(C)[C@H](NC(=O)OC(C)(C)C)c1nnc(SCc2cccc(F)c2)o1,122,-63.9% (inactive)
CC(=O)NS(=O)(=O)c1ccc(NC(=O)c2ccccc2F)cc1,90.8,31.9% (inactive)

# Target: Voltage-gated potassium channel subunit beta-2 (Rattus norvegicus) (UniProt P62483)
# Test: inhibitors of rat Kvbeta2 reductase activity – biochemical, NADPH fluorescence, primary screen (AID 622);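 further: slope of raw intensity against log time taken from 70 to 1610 s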
# Conditions: recombinant KvBeta, 4-cyanobenzaldehyde reduction, at 10 µM, stronger effect = higher value
# Sequence of Voltage-gated potassium channel subunit beta-2 (Rattus norvegicus) (P62483 whole entry, looked up): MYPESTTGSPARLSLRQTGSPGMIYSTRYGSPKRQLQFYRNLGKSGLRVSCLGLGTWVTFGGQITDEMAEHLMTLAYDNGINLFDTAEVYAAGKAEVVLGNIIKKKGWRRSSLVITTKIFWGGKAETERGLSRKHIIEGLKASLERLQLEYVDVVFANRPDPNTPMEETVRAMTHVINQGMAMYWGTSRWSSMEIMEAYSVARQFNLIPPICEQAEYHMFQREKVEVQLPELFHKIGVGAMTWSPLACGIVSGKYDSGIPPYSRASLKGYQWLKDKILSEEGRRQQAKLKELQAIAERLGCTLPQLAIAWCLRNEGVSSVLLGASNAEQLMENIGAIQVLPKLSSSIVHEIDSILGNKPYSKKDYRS
row,Structure (SMILES),fluorescence slope
1,Cc1[nH]c(C(=O)N2CCCCC2)c(C)c1C(=O)NC1CCCCC1,-0.528 (inactive)
2,COc1ccc(OC)c(CNC(=O)COc2cc(=O)n(C)c3ccccc23)c1,-0.349 (inactive)
3,CCc1nnc(NC(=O)C2CC(=O)N(Cc3ccco3)C2)s1 (configuration not stated),-0.507 (inactive)
4,Oc1cccc(C=NCc2ccccc2)c1O,-0.46 (inactive)
5,COc1ccc(-c2noc(CCCC(=O)O)n2)cc1,-0.341 (inactive)
6,CC(C)c1nnc(NC(=O)c2cnccn2)s1,-0.479 (inactive)
7,Cc1cc(=O)n2nc(N3CCCC(C(=O)N4CCN(C)CC4)C3)sc2n1 (configuration not stated),-0.313 (inactive)
8,O=S(=O)(Cc1ccccc1)N1CCCCCC1,-0.497 (inactive)
9,Cc1[nH]nc2c1C1(C(=O)N(Cc3ccc(Cl)cc3)c3ccccc31)C(C#N)=C(N)O2 (configuration not stated),-0.338 (inactive)
10,C=CCn1c(COc2ccccc2)nnc1SCC(=O)C(C)(C)C,-0.449 (inactive)
11,Nn1c(SCC(=O)Nc2ccc(F)cc2)nnc1-c1cccnc1,-0.397 (inactive)
12,Cc1ccc(S(=O)(=O)N2CCOCC2)cc1C(=O)Nc1nc(-c2cccnc2)cs1,-0.527 (inactive)
13,C=CCN(C(=O)CNS(=O)(=O)c1ccccc1)C(C(=O)NCCOC)c1ccncc1 (configuration not stated),-0.478 (inactive)
14,O=C(CCn1c(=S)[nH]c2cc3c(cc2c1=O)OCO3)N1CCN(C2CCCCC2)CC1,-0.476 (inactive)
15,CC(C)OC(=O)CN1C(=O)C(C)(C)Oc2ccc(C(=O)NC3CC3)cc21,-0.496 (inactive)
16,C/C(N)=C(/C#N)C(=O)COC(=O)c1cc(C)n(-c2ccc(F)cc2)c1C,-0.487 (inactive)
17,O=C(Nc1cccc(F)c1)C1C2C=CC3(CN(CCCN4CCOCC4)C(=O)C13)O2 (configuration not stated),-0.548 (inactive)
18,CCOc1ccc2nc(SCC(=O)N3CCCCCC3)c(C#N)cc2c1,-0.584 (inactive)
19,CCOC(=O)N(C)c1ccc(C(O)(C(F)(F)F)C(F)(F)F)cc1,-0.369 (inactive)
20,CCOC(=O)c1sc(NC(=O)CSc2nnc3c4ccccc4n(CC)c3n2)nc1C,-0.333 (inactive)

row,Structure (SMILES),fluorescence slope
1,COc1cc(CN(C)CC(=O)c2[nH]c(C)c(C(C)=O)c2C)ccc1OC(F)F,-0.616 (inactive)
2,CCCCn1c(SCC(=O)N2CC(=O)Nc3ccccc32)nnc1-c1ccoc1C,-0.534 (inactive)
3,CCOC(=O)c1ccc(N=c2sc(C(=O)OC)cc(=O)n2Cc2ccco2)cc1,-0.608 (inactive)
4,CCOC(=O)CN(C(=O)CSc1nnc(-c2ccncc2)n1CCCN(C)C)c1ccccc1,-0.615 (inactive)
5,CCOC(=O)N1CCN(c2c(NCCN(C)Cc3ccccc3)c(=O)c2=O)CC1,-0.492 (inactive)
6,Clc1cccc(N2CCN(Cc3nc(-c4ccccc4)no3)CC2)c1,-0.541 (inactive)
7,COc1ccccc1CN1CC(C(=O)NCc2cccnc2)CC1=O (configuration not stated),-0.502 (inactive)
8,COc1cccc(C2C(C(N)=O)=C(C)Nc3nc(-c4ccccc4Cl)nn32)c1 (configuration not stated),-0.416 (inactive)
9,CCOc1cccc(C(=O)N(Cc2ccco2)C2CCS(=O)(=O)C2)c1 (configuration not stated),-0.342 (inactive)
10,CCOC(=O)N1CCC(NC(=O)c2cc(C(=O)NC3CCCC3)ccc2CO)CC1,-0.535 (inactive)
11,COc1ccc(Br)cc1CNC(=O)C1CCCN(S(C)(=O)=O)C1 (configuration not stated),-0.362 (inactive)
12,Cc1nc2c(C(=O)O)cnn2c(C)c1Cc1ccccc1F,-0.406 (inactive)
13,O=c1[nH]c(N2CCCCC2)nc2c1CCCC2,-0.265 (inactive)
14,CC(C)(C)NC(=O)C(c1ccco1)N(C(=O)Cn1nnc(-c2ccc(F)cc2)n1)c1ccccc1F (configuration not stated),-0.56 (inactive)
15,O=C(Nc1ccccc1N1CCOCC1)c1ccc2ccccc2n1,-0.39 (inactive)
16,Nc1nc2n(n1)C(c1cccc(Br)c1)CC(c1ccccc1)N2 (configuration not stated),-0.59 (inactive)
17,CCN(C(=O)c1cc(Cl)ccc1OC)c1ccccc1,-0.447 (inactive)
18,CC(C)[C@H](NC(=O)OC(C)(C)C)c1nnc(SCc2cccc(F)c2)o1,-0.46 (inactive)
19,CC(=O)NS(=O)(=O)c1ccc(NC(=O)c2ccccc2F)cc1,-0.383 (inactive)
